These results are taken from ChEMBL document CHEMBL1157539, “Thousands of chemical starting points for antimalarial lead identification” (Nature, 2010).

Assay type in all cases: functional
Assay [1] deals with Plasmodium falciparum. The assay can be described thus: GSK_TCMDC: Inhibition of Plasmodium falciparum 3D7 in whole red blood cells, using parasite LDH activity as an index of growth. Test compounds present at 2uM.
Assay [2] concerns Plasmodium falciparum. In words: GSK_TCMDC: Inhibition of Plasmodium falciparum Dd2 in whole red blood cells, using parasite LDH activity as an index of growth. Test compounds present at 2uM.
For a further assay, the system named is HepG2. The assay can be described thus: GSK_TCMDC: Percent inhibition of human HepG2 cell line. Test compounds present at 10uM.

Broadly, the Inhibition is how much of the control response was suppressed. With `CNCCNCc1cccc(-c2cccc(-c3nc4cc(F)ccc4[nH]3)c2)c1.O=C(O)C(F)(F)F`, the Inhibition turned out to be 98% in the assay on Plasmodium falciparum [1], 15% with Plasmodium falciparum [2] and 20% in the assay on HepG2.
On the same counts, the results for `O=C(Nc1ccc(Cl)cc1F)NC1CCN(CCCCCNC(=O)C2CC2c2ccc(Cl)c(Cl)c2)CC1` (stereo unspecified) are 100%, 27% and 46%.
Taken in the same sequence, the figures for `Cc1nc(Nc2cc(Cl)ccc2O)nc(Nc2cc(Cl)ccc2O)c1[N+](=O)[O-]` were 98%, 83% and 0%.
Taken in the same sequence, the figures for `O=C(CN1CCN(C(=O)c2ccco2)CC1)Nc1ccc(Br)cc1Cl` were 88%, 79% and 10%.
With `CCNc1cc(C(=O)N[C@@H](Cc2ccccc2)[C@H](O)CNCCc2cccc(C(F)(F)F)c2)cc(N2CCCC2=O)c1.O=CO`, the Inhibition in the assay on Plasmodium falciparum [1] turned out to be 96%; with Plasmodium falciparum [2] it was 93%; with HepG2 it was 7%.
On the same counts, the results for `CS(=O)(=O)c1ccc(-c2cncc(Nc3cccc([N+](=O)[O-])c3)c2)cc1` are 97%, 70% and 6%.
Taken in the same sequence, the figures for `Cc1cc(C2CCN(CCCCNC(=O)c3ccc(-c4ccc(C(F)(F)F)cc4)cc3)CC2)c(C)cc1OCCOC1CCCCO1` (stereo unspecified) were 95%, 5% and 30%.
On the same counts, the results for `Cc1cccc(C(=O)Nc2ccnc(N3CCCN(Cc4cccc(O)c4)CC3)c2)c1.O=C(O)C(F)(F)F` are 84%, 13% and 0%.
On to `Cc1cccc(Nc2nccc(NCC(O)c3cccc(C(F)(F)F)c3)n2)c1` (stereo unspecified), for which the Inhibition stood at 100% with Plasmodium falciparum [1], 94% in the assay with Plasmodium falciparum [2] and 25% in the assay with HepG2.
On the same counts, the results for `Cc1cccc2nc(-c3cccc(-c4ccc(C(=O)NCc5ccccc5S(C)(=O)=O)cc4)c3)[nH]c12` are 100%, 27% and 17%.
On the same counts, the results for `CCCCc1cc(NCc2ccncc2)nc(Nc2ccc(OC)cc2)n1` are 93%, 22% and 11%.
On the same counts, the results for `CN(C)CCNCc1cccc(-c2ccc3c(Nc4ccc(F)cc4Cl)ccnc3c2)c1` are 100%, 98% and 17%.
As to `CN1CCN(CC(=O)Nc2ccc(-c3ccc(-c4nc5ccccc5[nH]4)s3)cc2)CC1`, the Inhibition with Plasmodium falciparum [1] was 100%; with Plasmodium falciparum [2], 49%; with HepG2 it was 12%.
Turning to `CCN(CCCN1CCCCC1)c1cc(C)nc(Nc2ccc(OC)cc2)n1.O=C(O)C(F)(F)F`, the Inhibition with Plasmodium falciparum [1] is 100%; in the assay with Plasmodium falciparum [2], 24%; with HepG2, 23%.
On the same counts, the results for `Oc1cc(NC[C@@H]2CCC[C@@H]2NCc2ccc(Cl)c(Cl)c2)nc2ccccc12` are 100%, 75% and 9%.
`COc1cccc(Nc2nc(C)cc(NCc3ccc(-n4ccnc4)cc3)n2)c1`: the Inhibition with Plasmodium falciparum [1] is 100%; with Plasmodium falciparum [2] it was 99%; with HepG2, 0%.
Taken in the same sequence, the figures for `Cc1nn(-c2cccc(C(F)(F)F)c2)c2sc(C(=O)NC3CCN(C(C)C)CC3)cc12` were 94%, 20% and 98%.
Taken in the same sequence, the figures for `Cc1ccc(O)cc1Nc1ccnc2cc(-c3csc(CN4CCN(C)CC4)n3)ccc12` were 100%, 77% and 6%.
With `CN1CCC(C(=O)Nc2ccc(-c3ccc(-c4nc5cc(C(F)(F)F)ccc5[nH]4)s3)cc2)CC1`, the results for the Inhibition in the assay on Plasmodium falciparum [1], with Plasmodium falciparum [2] and in the assay with HepG2 were 100%, 95% and 53%, respectively.
On to `CCCCCCc1cc(Oc2c(I)cc(C[C@H](N)C(=O)O)cc2I)ccc1O`, for which the Inhibition in the assay on Plasmodium falciparum [1] is on record as 97%; in the assay on Plasmodium falciparum [2] it was 0%; in the assay on HepG2, 0%.
Take `O=C(NC1CCN(CCC[C@]2(c3ccc(Cl)c(Cl)c3)CCCN(C(=O)c3ccccc3)C2)CC1)c1ccc(Cl)cc1`: the Inhibition amounted to 95% in the assay on Plasmodium falciparum [1], 4% in the assay on Plasmodium falciparum [2] and 56% in the assay with HepG2.
As for `CCn1c(-c2nonc2N)nc2cnc(Oc3cccc(NC(=O)c4ccc(OCCCN5CCCCC5)cc4)c3)cc21`, the figures for the Inhibition with Plasmodium falciparum [1], in the assay on Plasmodium falciparum [2] and with HepG2 were 90%, 12% and 38%, respectively.
Turning to `CC(=O)Nc1cccc(C(=O)Nc2ccc(-c3cccc(-c4nc5cccc(C)c5[nH]4)c3)cc2)c1`, the values for the Inhibition in the assay with Plasmodium falciparum [1], in the assay with Plasmodium falciparum [2] and in the assay with HepG2 were 100%, 50% and 86%, respectively.
On the same counts, the results for `CCN(CC)CCNc1nccc(N(C)c2ccc(NC(=O)Nc3cc(C(F)(F)F)ccc3F)cc2)n1.O=C(O)C(F)(F)F` are 97%, 25% and 74%.
Taken in the same sequence, the figures for `Oc1c(C(Nc2nc3ccccc3s2)c2ccccc2)ccc2cccnc12` (stereo unspecified) were 95%, 83% and 45%.
Taken in the same sequence, the figures for `O=C(COc1ccc(F)cc1)NC1CCN(c2ccnc3cc(Cl)ccc23)C1.O=C(O)C(F)(F)F` (stereo unspecified) were 100%, 100% and 24%.
In the case of `CCN(CC)CCN(Cc1ccc(-c2ccc(C(F)(F)F)cc2)cc1)C(=O)Cn1c(CCc2cccc(F)c2F)nc(=O)c2cc(F)ccc21.O=C(O)C(O)C(O)C(=O)O`, the results for the Inhibition in the assay with Plasmodium falciparum [1], in the assay with Plasmodium falciparum [2] and in the assay with HepG2 were 98%, 45% and 15%, respectively.
